# Rows were chosen to be rich in hits. Some 1.2% of all compounds tested hit in one or more screens of this group.
# NOD2 RIPK2 PPI – NOD2-RIPK2 protein interaction inhibition. O43353. CHO BLA complementation NOD2-RIPK2, CCF4 ratio. inhibition, % at 4.98 µM. actives 0.38% (n = 360,000). AID 624267; in the data active means inhibition above about 21%;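 further: 0% = vehicle only and 100% = reference blocker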
# TLR9-MyD88 inh – TLR9-MyD88 interaction inhibition; Q9NR96+Q99836; actives 0.21% (n = 340,000); inhibition, % at 4.98 µM; CHO BLA complementation TLR9-MyD88, CCF4 FRET ratio;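 active means inhibition above the mean over all tested compounds plus 3 SD, cut at about 21% in these data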;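 further: 0% = DMSO only wells and 100% = clavulanate BLA inhibitor control wells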
# TLR4 MyD88 comp – inhibitors of human TLR4-MyD88 binding | O00206+Q99836 | AID 861 | actives 0.18% (n = 200,000) | inhibition, % at 8.4 µM | HeLa CL3-4 TLR4/MyD88 BLA complementation, FRET ratio; in the data active means inhibition above about 25%;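 further: 0% = vehicle and 100% = reference inhibitor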
# Target sequence (O00206 whole entry, looked up): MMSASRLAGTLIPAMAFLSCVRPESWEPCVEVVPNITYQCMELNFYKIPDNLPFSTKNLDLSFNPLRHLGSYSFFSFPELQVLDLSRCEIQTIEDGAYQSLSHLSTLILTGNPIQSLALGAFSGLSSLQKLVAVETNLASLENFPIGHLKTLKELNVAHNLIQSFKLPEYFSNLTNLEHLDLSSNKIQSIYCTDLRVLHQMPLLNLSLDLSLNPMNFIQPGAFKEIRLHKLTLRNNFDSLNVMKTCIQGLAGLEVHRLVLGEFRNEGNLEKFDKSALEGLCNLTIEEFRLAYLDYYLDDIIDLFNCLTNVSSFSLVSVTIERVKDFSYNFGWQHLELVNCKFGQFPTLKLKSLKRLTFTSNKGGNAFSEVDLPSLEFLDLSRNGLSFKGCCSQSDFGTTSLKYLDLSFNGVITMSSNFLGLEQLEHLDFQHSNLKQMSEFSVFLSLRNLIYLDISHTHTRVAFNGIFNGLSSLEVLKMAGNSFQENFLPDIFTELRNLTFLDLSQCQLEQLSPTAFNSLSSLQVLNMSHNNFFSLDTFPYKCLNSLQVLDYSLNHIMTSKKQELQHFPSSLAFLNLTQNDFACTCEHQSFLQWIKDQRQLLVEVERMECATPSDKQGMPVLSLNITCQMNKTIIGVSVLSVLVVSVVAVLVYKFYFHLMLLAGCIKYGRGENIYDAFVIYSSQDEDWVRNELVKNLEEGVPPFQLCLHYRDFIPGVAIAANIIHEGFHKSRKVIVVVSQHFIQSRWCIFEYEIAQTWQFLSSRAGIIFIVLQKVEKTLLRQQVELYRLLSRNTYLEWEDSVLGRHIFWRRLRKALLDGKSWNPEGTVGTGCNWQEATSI
# Target sequence (Q99836 whole entry, looked up): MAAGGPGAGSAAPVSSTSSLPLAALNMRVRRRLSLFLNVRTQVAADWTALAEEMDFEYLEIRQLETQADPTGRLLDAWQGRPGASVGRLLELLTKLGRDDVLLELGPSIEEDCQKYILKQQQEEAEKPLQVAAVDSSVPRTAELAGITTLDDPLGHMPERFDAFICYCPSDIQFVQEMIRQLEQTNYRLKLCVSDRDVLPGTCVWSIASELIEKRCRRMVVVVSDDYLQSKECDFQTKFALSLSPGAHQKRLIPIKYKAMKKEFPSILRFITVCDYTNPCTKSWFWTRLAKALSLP
# NPR1 activator – GC-A (human) enzyme activation | AID 1671463 | activation, % at 10 µM | HEK293 GC-A cells, cGMP TR-FRET, EC30 ANP; 0% at EC30 ANP, 100% saturating ANP | actives 0.14% (n = 370,000); in the data active means activation above about 40%
# NPR2 activator – GC-B (human) receptor activation; HEK293-GC-B cells, CNP EC30, cGMP TR-FRET; 0% at EC30 CNP, 100% saturating CNP; activation, % at 10 µM; P20594; actives 0.11% (n = 370,000);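 active means activation at 10 µM reaching about 35% in either raw or pattern-adjusted values, limit read from the data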
# Neddyl block – blocks human cullin neddylation; AID 651699; actives 0.58% (n = 360,000); TR-FRET cullin neddylation, biochemical; inhibition, % at 25 µM; P61081+Q13564; in the data active means inhibition above about 36%
# TLR9-MyD88 conf – confirmation of human TLR9-MyD88 binding inhibitors; shares compounds with TLR9-MyD88 inh; CHO TLR9/MyD88 BLA complementation, CCF4 FRET ratio; inhibition, % at 4.98 µM; actives 51% (n = 680); AID 540250;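 active means mean inhibition across three repeats above about 21% taken from the earlier screen, limit read from the data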;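 further: blue over green emission ratio reports constitutive TLR9 MyD88 association via BLA complementation; 0% = DMSO vehicle wells and 100% = clavulanate BLA inhibitor wells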
# BLA counter-1 – counter-screen for TLR9-MyD88 inhibitors: non-selective beta-lactamase inhibitors. actives 7% (n = 680). CHO-BLA cells, CCF4 FRET ratio, BLA reporter. shares compounds with TLR9-MyD88 inh. inhibition, % at 4.98 µM;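 active means mean inhibition above a 50% cutoff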;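 further: counterscreen of TLR9-MyD88 hits on CMV-driven BLA in CHO-K1 cells; 0% = DMSO alone and 100% = clavulanate blocking BLA; higher means less blue over green ratio so more BLA blockade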
# TLR9 CHO tox – counter-screen for TLR9-MyD88 inhibitors: cytotoxicity in CHO cells; shares compounds with TLR9-MyD88 inh; actives 39% (n = 680); inhibition, % at 4.98 µM; luminescence; in the data active means inhibition above about 11%
# NOD2 RIPK2 conf – confirmation of human NOD2-RIPK2 interaction inhibitors; actives 70% (n = 1,200); AID 624370; inhibition, % at 4.98 µM; shares compounds with NOD2 RIPK2 PPI; CHO cells, NOD2-RIPK2 BLA complementation, CCF4 FRET;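 active means mean inhibition across replicates above a set limit taken from the earlier primary screen, cut at about 21% in these data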;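 further: 0% = DMSO-only wells and the high end = clavulanate BLA-blocked wells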
# BLA counter-2 – hits BLA reporter in NOD2-RIPK2 inhibitor counterscreen. inhibition, % at 4.98 µM. CHO BLA reporter, CCF4 FRET ratio. actives 57% (n = 1,200). AID 624371. shares compounds with NOD2 RIPK2 PPI;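 active means mean inhibition above the low-control mean inhibition plus three low-control SD, cut at about 11% in these data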;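 further: 0% = DMSO only wells and 100% = clavulanate high control wells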
# An asterisk follows results filed as active; x = no result given.
SMILES,NOD2 RIPK2 PPI,TLR9-MyD88 inh,TLR4 MyD88 comp,NPR1 activator,NPR2 activator,Neddyl block,TLR9-MyD88 conf,BLA counter-1,TLR9 CHO tox,NOD2 RIPK2 conf,BLA counter-2
COC(=O)c1ccc(NC(=O)c2nc(S(=O)(=O)Cc3cccc(C)c3)ncc2Cl)cc1,18,42*,x,9,3,-11,33*,27,100*,x,x
O=C(NCC1CCCO1)c1cccc2c1C(=O)c1ccc(N3CCC(Cc4ccccc4)CC3)cc1S2(=O)=O (configuration not stated),51*,32*,x,x,x,-156,23*,25,10,x,x
CCN(CC)c1ccc(/C=C2/SC(=O)N(C(C)C)C2=O)o1,65*,31*,7,16,0,-54,8,4,61*,27*,15*
CC(NC(=O)/C(C#N)=C/c1ccc([N+](=O)[O-])o1)c1ccccc1 (configuration not stated),52*,21*,x,22,7,4,36*,19,99*,51*,34*
O=C(N[C@H](C(=O)N1CCC[C@H]1C(=O)NCCc1ccccc1Cl)C1CCCCC1)c1cccs1,x,x,x,-3,-10,x,x,x,x,x,x
CN(C(=O)CN1C(=O)c2cccc(N)c2C1=O)C1CCCCC1,61*,29*,x,10,7,x,17,20,2,51*,49*
Cc1ccccc1Nc1cccc2nonc12,41*,46*,23,4,-5,2,22*,28,-2,53*,57*
COc1cc(/C=C/C(=O)/C=C(O)/C=C/c2ccc(O)c(OC)c2)ccc1O,54*,28*,x,-8,-5,-14,30*,28,6,55*,57*
O=C(Cn1ncc2c3ccccc3n(Cc3cccc(Cl)c3)c2c1=O)NCC1CCCO1 (configuration not stated),1,3,x,-21,-1,-55,x,x,x,x,x
CCN(CC)c1ccc(/C=C/c2cc(-c3ccccc3)c3ccccc3n2)cc1,69*,55*,x,13,-1,x,70*,80*,5,80*,86*
COc1ccc(/C=C2\C(=O)NC(=O)c3ccccc32)cc1OC,-5,31*,x,6,-4,x,54*,58*,26*,x,x
CC(=O)Nc1cc2c3c(cccc3c1)-c1ccccc1-2,22*,24*,x,12,0,x,17,15,1,19,36*
COC(=O)[C@]12C[C@H](CC(=O)N3CCN(C(=O)C4CC4)CC3)C(=O)N(Cc3ccc4c(c3)OCO4)C1=C[C@H](COCc1ccccc1)O[C@@H]2C,x,x,x,0,2,x,x,x,x,x,x
CCC1(O)C(=O)OCc2c1cc1n(c2=O)Cc2cc3cc(O)ccc3nc2-1 (configuration not stated),26*,29*,x,56*,0,9,19,20,63*,42*,33*
Oc1cc2c(c(Cl)c1O)CCNCC2c1ccccc1 (configuration not stated),-12,-2,x,-7,-5,-3,x,x,x,x,x
CCOC(=O)c1ccc(-c2nnc(-c3ccc(Cl)cc3Cl)o2)cc1,-5,8,-3,1,2,19,x,x,x,x,x
COc1cccc(NC(=O)c2nc(S(C)(=O)=O)ncc2Cl)c1,74*,45*,x,11,-1,12,42*,33,100*,67*,32*
COc1ccc2nc(C)cc(NCc3ccc(F)cc3)c2c1,24*,38*,x,-10,-10,x,22*,18,30*,45*,44*

# Source: PubChem
